Screens deposited in PubChem by National Center for Advancing Translational Sciences (NCATS).
AmpC inh no detg = inhibitors of E. coli AmpC beta-lactamase without detergent | AID 485341 | AmpC nitrocefin hydrolysis, absorbance 480 nm, 0.0001% Triton | Potency, µM (titrated, usually from 57.1 µM), for the others: at the highest dose activity change, negative = inhibition, most hits filed as inhibitors | P00811 | actives 0.52% (n = 330,000);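 note: potency is the fitted concentration of half-maximal effect; plate controls were no compound for no effect and no enzyme for full effect; nearly all actives have a fitted effect of over 20% in size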
Target sequence (P00811 whole entry, looked up): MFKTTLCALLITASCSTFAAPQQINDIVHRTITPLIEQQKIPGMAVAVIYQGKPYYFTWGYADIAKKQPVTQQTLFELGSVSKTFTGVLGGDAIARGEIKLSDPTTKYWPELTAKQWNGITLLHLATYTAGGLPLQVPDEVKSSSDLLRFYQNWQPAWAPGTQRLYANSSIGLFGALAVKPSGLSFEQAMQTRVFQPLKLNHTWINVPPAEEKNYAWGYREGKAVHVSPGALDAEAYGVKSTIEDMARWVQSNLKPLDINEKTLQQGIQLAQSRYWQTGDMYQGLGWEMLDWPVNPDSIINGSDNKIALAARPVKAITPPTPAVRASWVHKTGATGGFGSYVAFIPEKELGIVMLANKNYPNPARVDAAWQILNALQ
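20 mM phosphate pH 7.0 + 0.01% (detergent screen) or 0.0001% Triton X-100; 5.3 nM AmpC reagent; cpd preinc 15 min RT; nitrocefin (800 uM stock) to start; A480 q20 s × 4 min; Activity was normalised to no-enzyme and no-compound control wells.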
SARS PLP yeast = blocks SARS-CoV papain-like protease in a yeast assay; Potency, µM (doses to about 32.9 µM), for inactives: top-dose activity, positive = growth rescue, actives largely listed as activators; S. cerevisiae expressing SARS-CoV PLpro, growth rescue; actives 0.19% (n = 330,000); AID 485353; calls by dose curve; note: potency is the fitted concentration of half-maximal effect; 0% is about no effect; nearly all actives have a fitted effect of over 55% in size
Shiga inhibitor = blocks Shiga toxin action in Vero cells. actives 9.2% (n = 290,000). inhibition, % at 38.7 µM. Vero cells, Shiga toxin protein synthesis inhibition reporter; in the data active = inhibition mostly above about 28%, no sharp cut-off; inactive = mostly below about 43%; note: 0% is about no effect
CHX counter = affects cycloheximide protein synthesis inhibition readout, counter-screen; cell reporter, cycloheximide protein synthesis inhibition counterscreen; max response, %; actives 12% (n = 300,000); AID 2314; in the data active = max response mostly above about 13%, no sharp cut-off; inactive = mostly below about 14%; note: read at 38.3 µM for the half of the compounds with a filed dose; 0% is about no effect
AmpC detergent = blocks E. coli AmpC beta-lactamase in detergent assay | AID 485294 | actives 0.041% (n = 370,000) | Potency, µM (titrated, usually from 114 µM), without a hit: at the highest dose activity change, negative = inhibition, most hits filed as inhibitors | P00811 | AmpC hydrolysis of nitrocefin, absorbance 480 nm, 0.01% Triton;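 note: potency is the fitted concentration of half-maximal effect; 0% = no-compound wells and -100% = no-enzyme wells; nearly all actives have a fitted effect of over 25% in size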
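AmpC (5.3 nM in the dispensed reagent) in 20 mM phosphate pH 7.0 with 0.01% (detergent screen) or 0.0001% Triton X-100 was preincubated with compounds for 15 min at room temperature. Nitrocefin was then added from an 800 uM solution, and hydrolysis was followed at 480 nm.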
AMA1-RON2 inh = AMA1-RON2 (P. falciparum) interaction inhibition. actives 0.2% (n = 360,000). AlphaScreen AMA1-biotinylated RON2 peptide binding. Potency, µM (highest dose often 58.2 µM), for the others: top-dose activity change, negative = inhibition, most hits filed as inhibitors;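 note: potency is the fitted concentration of half-maximal effect; 0% = vehicle wells and -100% = peptide control; nearly all actives have a fitted effect of over 45% in size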
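AMA1 (3D7) with his tag at 25 nM final met compounds first, then biotinylated RON2 peptide at 25 nM; detection used donor plus acceptor beads, 10 µg/mL apiece, read by AlphaScreen after 30 min at room temperature.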
Numbers without * were called inactive; ? = inconclusive; · = no result given; ! = a repeat was not active; [ ] = remark or other dose. Shown is part of a subset that was picked to be rich in hits. Unless noted, calls come from the whole dose curve; as a rule, active = well fitted curve in the direction sought with a large enough effect; inconclusive = small, poorly fitted or top-dose-only effect, or another doubt; inactive = no such curve, though single readings can be large; an effect the other way counts as inactive or inconclusive.

SMILES	AmpC inh no detg	SARS PLP yeast	Shiga inhibitor	CHX counter	AmpC detergent	AMA1-RON2 inh
Cc1cc(C)c(C)c(S(=O)(=O)ON2C(=O)c3ccccc3C2=O)c1C	-40.5%	-5.6%	16.2	16.4	56.2µM*	-4.2%
Cc1sc2c(c1C)C(=O)NC(c1cccc(O)c1)N2 (centres undefined)	-33.9%	-3.7%	35.4	26.9*	?	·
CC(=O)Cc1nsc(Nc2cccc(C)c2)n1	-23.3%	-0.5%	92.3*	27.6*	-7.9%	15.8%
COC(=O)c1cc(NC(=O)CC2Oc3ccccc3NC2=O)cc(C(=O)OC)c1 (centres undefined)	-17.2%	1.5%	-11.9	-4.1	-10.9%	-1.8%
O=C(c1cc(COc2ccccc2)on1)N1CCCC(CN2CCOCC2)C1 (centres undefined)	67.9%	0.0%	30.9*	25.6*	?	-10.9%
O=C(Nc1ccc(F)cc1F)NC1CCCc2ccccc21 (centres undefined)	-53.6%	-1.6%	-5.2	-3.3	3.1%	4.8%
COC(=O)c1ccc(/C=C/C(=O)c2ccc(OC)cc2)cc1	-13.3%	1.4%	53.9	25.5*	-4.3%	-0.7%
Cc1nn(-c2ccc(N3CCCC3)nn2)c(C)c1CCC(=O)NCc1ccccc1	·	·	·	·	-0.4%	·
O=C(Cc1ccccc1)Nc1sc2c(c1C(=O)Nc1ccc(Cl)cc1)CCCC2	·	·	37.8	31.4*!	12.2%	·
O=C(/C=C/c1ccc2c(c1)OCO2)NC1CCCC1	-26.4%	-3.1%	·	27.0*	-14.5%	-0.1%
Cc1nn(-c2ccccc2)c(C)c1Cc1ccc(O)cc1	-18.0%	-4.6%	76.6*	26.5*	0.0%	-2.5%
COc1cnn(-c2ccc(C)cc2)c(=O)c1Cl	-7.7%	1.6%	79.1*	51.7*	?	9.8%
O=S(=O)(Nc1ccc(N2CCCCC2)cc1)c1ccc(F)cc1	-45.8%	-1.5%	51.4*	12.5*	-6.4%	-27.5%
N#CC1(NC(=O)CSc2nnc(COc3ccccc3F)n2N)CCCCC1	-0.1%	-3.2%	·	·	-15.7%	-19.8%
O=C(OCC(=O)c1cccs1)c1cccc(C(=O)OCC(=O)c2cccs2)n1	-18.2%	-8.9%	-6.0	-4.0	-10.7%	27.0%
COc1ccccc1CNC(=O)c1cccs1	·	·	31.7	16.0	2.8%	1.2%
O=S(=O)(/N=C(/Nc1ccccn1)c1ccccc1)c1ccc(F)cc1	-8.8%	13.1%	22.1*	12.3	-3.5%	-2.1%
CCn1c(N2CCC(C)CC2)nc2c1c(=O)n(C)c(=O)n2C	31.8%	7.8%	-16.9	-5.9	-15.4%	-6.1%
COc1cccc(C(=O)NCc2ccc3[nH]c(C)cc3c2)c1	-1.5%	-0.4%	10.1	3.6	-1.1%	-25.5%
c1cnc2c(OCc3nc4ccccc4[nH]3)cccc2c1	-45.9%	-18.9%	77.8*	61.8*	?	-5.7%
O=C(CSc1nccn1-c1ccccc1)NO	-1.6%	0.1%	-12.0	14.8	-0.1%	-0.7%
Cc1cc(C(=O)CN2C(=O)C(=O)N(C3CCCC3)C2=O)c(C)n1-c1ccc(F)cc1	2.2%	1.1%	32.4	22.0	22.2%	-20.9%
COc1ccccc1N1CCN(/N=C/C=C\c2ccco2)CC1	19.7%	-7.9%	53.3*	41.3*	5.1%	?
Nc1nc(CSC(=S)N2CCCCC2)nc(Nc2ccccc2)n1	-28.7%	-1.7%	87.1*	39.7*	-4.5%	1.1%
c1ccc(CC(Nc2ccccn2)c2ccccc2)cc1 (centres undefined)	-22.1%	7.0%	14.6	18.0*	-4.5%	-9.4%
SMILES	AmpC inh no detg	SARS PLP yeast	Shiga inhibitor	CHX counter	AmpC detergent	AMA1-RON2 inh
CC(=O)Nc1nonc1NC(=O)CSc1nc2ccccc2o1	-24.6%	4.7%	-1.9	4.8	-1.5%	22.4%
Cc1cccc(C(=O)N/N=C/c2ccc3c(c2)OCO3)n1	-7.4%	-2.1%	40.8	17.6	-4.9%	13.8%
Cc1ccc(O)c(N=Cc2cccs2)c1	-14.0%	-45.6%	38.0*	29.2*	?	-9.0%
CC(=O)Nc1ccc(NC(=O)/C(Cl)=C/c2ccccc2)cc1	-7.6%	-7.3%	157.3*	47.5*	3.9%	-9.1%
CCCOc1ccc(-c2c(=O)n(OCC(=O)OCC)c3ccccc3[n+]2[O-])cc1	-18.5%	-3.3%	59.1*	39.3*	4.7%	-1.7%
COc1ccc(OCC(=O)N(Cc2cccs2)c2ccc(OC)cc2)cc1	·	·	·	·	18.4%	·
Cc1ccccc1NC(=O)CSc1nc(N)c2c3c(sc2n1)CSC(C)(C)C3	15.8µM*	16.5%	-3.7	6.1	?	-15.2%
O=C(Nc1ccccc1)C1=C[C@@H](c2coc3ccccc3c2=O)C[C@@H](OCc2ccc(CO)cc2)O1	-3.1%	-2.2%	-16.3	0.6	6.9%	9.4%
COc1ccc(CNC(=O)C2COc3ccccc3O2)cc1 (centres undefined)	-19.3%	-10.1%	38.5*	28.5*	?	5.4%
O=C(CSc1nc(-c2ccc(F)cc2)[nH]c1-c1ccc(F)cc1)Nc1ccc2c(c1)OCCO2	·	·	·	·	2.4%	·
O=S(=O)(NCc1ccccc1)c1cccc(S(=O)(=O)N2CCOCC2)c1	-4.4%	-2.0%	-16.1	-4.8	-0.6%	-19.3%
COCCOC(=O)C1=C(C)NC(SCC(=O)NC(C)(C)C)=C(C#N)C1c1ccco1 (centres undefined)	17.1%	?	-5.6	-2.0	-11.1%	-5.9%
O=C(Nc1ccc([N+](=O)[O-])cc1O)Nc1ccccc1Br	·	·	61.0*	36.0*	·	·
N/C(=N\OC(=O)c1ccco1)c1ccc(Br)cc1	-12.7%	-15.5%	95.0*	38.7*	-11.5%	0.0%
O=C(O)c1ccccc1OCCOc1ccccc1	-19.7%	6.7%	12.2	8.2	0.9%	3.4%
Oc1ccc(/C=N/N=C(c2ccccc2)c2ccccc2)c(O)c1O	-43.2%	-3.9%	26.6	17.5*	0.2%	6.6%
Cc1c(NC(=O)C2(C)CCCCC2)c(=O)n(-c2ccccc2)n1C	-10.1%	-0.1%	-10.3	-2.9	?	0.0%
O=C(c1ccc(F)cc1)n1nc(-c2ccccc2)nc1NCc1ccc(F)cc1	·	·	·	·	-0.4%	·
Cc1ccc(N2CC(C(=O)Nc3ccc4c(c3)OCCO4)CC2=O)cc1 (centres undefined)	-12.2%	0.0%	43.8*	19.9*	?	10.6%
CCC(C)c1cc([N+](=O)[O-])cc([N+](=O)[O-])c1OC(=O)OC(C)C (centres undefined)	·	·	15.5	6.4	·	·
CCOc1ccc2nc(N3CCC(C(=O)N4CCN(C(=O)c5ccco5)CC4)CC3)sc2c1	231.3%	-30.3%	13.1	9.7	-11.3%	-1.4%
COc1ccccc1/C=C/C(=O)NCCC1=CCCCC1	-25.4%	-0.8%	117.7*	29.1*	5.7%	-1.0%
COc1ccc(C(=O)c2ccc(N3CCOCC3)c([N+](=O)[O-])c2)cc1	-15.1%	-0.5%	-2.8	-2.2	-2.2%	?
